Source: PubChem BioAssay
Active and inactive are the calls of the source. Unless noted, how the calls were made is not given here.

Tests used:
[1] = test system: Wnt5a (protein binding on small-molecule microarray); experiment: small molecules binding Wnt5a protein – biophysical, small-molecule microarray, 635/667 nm fluorescence, primary screen (AID 1142); conditions: 635 nm fluorescence, higher = more signal;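 further: fluorescence read at 667 nm with signal to noise per printed feature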
[2] = ATP-based viability of Huh7 replicon cells – cell-based, CellTiter-Glo luminescence, basal, 48 h, cytotoxicity control for HCV replication inhibitor project, primary screen (AID 1143); conditions: higher = more signal, called active from +8 up or from −8 down;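 further: Huh7 hepatoma cells carrying a hepatitis C replication reporter with no stimulus; test concentration not given here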
[3] = Pseudomonas biofilm growth suppression – PAO1 strain, BacTiter-Glo luminescence, LB-PBS, primary screen (AID 1144); conditions: P. aeruginosa PAO1 biofilm, 12 h, higher = more signal
[4] = basal CRE-LacZ reporter activity in PC12 – cell-based, unstimulated, primary screen (AID 1145); conditions: no forskolin, luminescence, 4.5 h, higher = more signal, called active from +8 up or from −8 down
[5] = forskolin-driven CRE-LacZ activity in PC12 – cell-based, CRE-LacZ reporter, forskolin-stimulated, primary screen (AID 1146); conditions: luminescence, 4.5 h, higher = more signal, called active from +8 up or from −8 down;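 further: PC12 cells with 6xCRE LacZ reporter stimulated by forskolin 10 µM; beta-galactosidase reporter signal reflecting CREB driven transcription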
[6] = molecular target: Streptavidin (Streptomyces avidinii) (UniProt P22629); experiment: compounds binding control protein streptavidin – biophysical, small-molecule microarray, 635/667 nm fluorescence, artefact control for SMM compound annotation, primary screen (AID 1147); conditions: higher = more signal;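 further: signal reflects streptavidin binding to arrayed compounds as a control protein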
Chain of Streptavidin (Streptomyces avidinii) (P22629 whole entry, looked up): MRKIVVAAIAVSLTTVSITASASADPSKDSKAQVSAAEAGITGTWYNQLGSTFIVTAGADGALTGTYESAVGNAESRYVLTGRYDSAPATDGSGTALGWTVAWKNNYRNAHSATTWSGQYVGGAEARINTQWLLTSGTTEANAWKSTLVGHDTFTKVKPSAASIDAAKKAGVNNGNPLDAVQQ

[7] = probe aInhba binding on compound microarray – biochemical, small-molecule microarray, 635/667 nm fluorescence, primary screen (AID 1148); conditions: higher = more signal;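 further: score merges 667nm spot fluorescence with signal-to-noise for antibody binding to printed compounds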
Torsin-1A (Homo sapiens) [8] = molecular target: Torsin-1A (Homo sapiens) (UniProt O14656); experiment: TOR1A wild-type binding on microarray – cell lysate, small-molecule microarray, lysate, 635/667 nm, primary screen (AID 1149); conditions: COS7 hTOR1A-WT lysate, 635 nm fluorescence, higher = more signal
Chain of Torsin-1A (Homo sapiens) (O14656 whole entry, looked up): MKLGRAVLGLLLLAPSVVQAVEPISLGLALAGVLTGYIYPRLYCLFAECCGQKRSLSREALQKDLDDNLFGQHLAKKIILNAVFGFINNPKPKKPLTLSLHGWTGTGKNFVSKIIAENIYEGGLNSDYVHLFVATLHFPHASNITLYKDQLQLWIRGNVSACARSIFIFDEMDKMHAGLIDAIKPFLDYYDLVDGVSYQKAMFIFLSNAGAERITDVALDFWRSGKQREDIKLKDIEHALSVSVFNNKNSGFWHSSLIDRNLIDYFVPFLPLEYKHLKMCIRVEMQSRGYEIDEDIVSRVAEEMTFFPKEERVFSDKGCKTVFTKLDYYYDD

Torsin-1A (Homo sapiens) [9] = molecular target: Torsin-1A (Homo sapiens) (UniProt O14656); experiment: torsin A mutant lysate binding on microarrays – cell lysate, small-molecule microarray, COS7 lysate, 635/667 nm fluorescence, primary screen (AID 1150); conditions: COS7 hTOR1A mutant lysate, 635 nm fluorescence, higher = more signal;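 further: score pools 667 nm emission and signal to noise measuring lysate protein binding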
[10] = test system: Sonic hedgehog protein (Shh); experiment: Sonic hedgehog microarray binding compounds – biochemical, small-molecule microarray, 635/667 nm fluorescence, primary screen (AID 1151); conditions: 635 nm fluorescence, higher = more signal;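 further: Shh protein binding to compounds spotted on small-molecule microarray slides; score combines spot fluorescence intensity with signal-to-noise across triplicate slides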
[11] = optical density shifts of acrAB sulA E. coli – strain DRC41, OD650, 48 h, E. coli filamentation inducer project, primary screen (AID 1152); conditions: higher = more signal, called active from +8 up or from −8 down;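 further: E. coli MC1000 strain DRC41 lacking acrAB efflux pump and sulA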
[12] = probe aLefty1 binding on compound microarray – biochemical, small-molecule microarray, 635/667 nm fluorescence, primary screen (AID 1153); conditions: higher = more signal;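 further: score merges spot fluorescence with signal-to-noise ratio from the scanned slide images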
[13] = plasmodial surface anion channel blockers, osmotic lysis – cell-based, P. falciparum Indochina, OD700, 1 h, primary screen (AID 1154); conditions: P. falciparum Indochina infected RBC osmotic lysis, higher = more signal, called active from +8 up or from −8 down
[14] = plasmodial surface anion channel blockers, osmotic lysis – cell-based, P. falciparum Indochina, OD700, 2 h, primary screen (AID 1155);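 further: lysis reports solute entry through the parasite surface anion channel PSAC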; conditions: P. falciparum Indochina infected erythrocytes, higher = more signal, called active from +8 up or from −8 down
[15] = changes in parasitized red cell lysis, either direction – P. falciparum Indochina, OD700, 3 h, PSAC antagonist project, primary screen (AID 1156); conditions: P. falciparum-infected erythrocytes, osmotic lysis, higher = more signal, called active from +8 up or from −8 down
[16] = plasmodial surface anion channel blockers, osmotic lysis – cell-based, P. falciparum Indochina, OD700, 18 h, primary screen (AID 1157); conditions: P. falciparum Indochina infected erythrocytes, osmotic lysis OD700, 18 h; higher = more signal, called active from +8 up or from −8 down
[17] = S6 kinase pathway phospho-S6 level changes – cell-based, A549, cytoblot, luminescence, serum-stimulated, primary screen (AID 1158); conditions: 5 h, higher = more signal;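 further: serum-stimulated A549 lung adenocarcinoma cells; signal is phosphorylated S6 detected by cytoblot immunostaining with HRP secondary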
[18] = molecular target: NADPH oxidase 2 (Homo sapiens) (UniProt P04839); experiment: compounds shifting NOX2 Amplex Red fluorescence – cell-based, HEK293-NOX2, PMA-stimulated, NOX inhibitor project, primary screen (AID 1159); conditions: 45 min, higher = more signal, called active from +8 up or from −8 down; further: test concentration not given here
Chain of NADPH oxidase 2 (Homo sapiens) (P04839 whole entry, looked up): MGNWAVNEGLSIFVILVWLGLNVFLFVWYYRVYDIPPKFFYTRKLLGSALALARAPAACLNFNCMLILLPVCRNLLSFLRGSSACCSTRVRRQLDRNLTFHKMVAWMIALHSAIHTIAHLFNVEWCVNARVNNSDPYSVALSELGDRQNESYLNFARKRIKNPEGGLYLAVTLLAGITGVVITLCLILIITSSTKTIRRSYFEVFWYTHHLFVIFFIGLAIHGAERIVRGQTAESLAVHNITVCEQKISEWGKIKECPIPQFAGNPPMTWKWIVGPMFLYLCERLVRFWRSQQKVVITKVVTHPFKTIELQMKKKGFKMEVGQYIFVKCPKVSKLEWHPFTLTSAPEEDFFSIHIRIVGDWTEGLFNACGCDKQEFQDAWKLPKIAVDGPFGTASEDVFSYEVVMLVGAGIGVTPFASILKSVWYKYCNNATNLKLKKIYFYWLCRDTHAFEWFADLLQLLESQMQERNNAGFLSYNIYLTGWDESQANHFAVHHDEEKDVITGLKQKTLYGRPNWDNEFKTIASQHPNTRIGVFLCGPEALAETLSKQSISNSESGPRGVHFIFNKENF

[19] = molecular target: NADPH oxidase 4 (Homo sapiens) (UniProt Q9NPH5); experiment: compounds shifting NOX4 Amplex Red fluorescence – cell-based, HEK293-NOX4, tetracycline-induced, NOX inhibitor project, primary screen (AID 1160); conditions: HEK293-NOX4, Amplex Red H2O2 fluorescence, 45 min; higher = more signal, called active from +8 up or from −8 down
Chain of NADPH oxidase 4 (Homo sapiens) (Q9NPH5 whole entry, looked up): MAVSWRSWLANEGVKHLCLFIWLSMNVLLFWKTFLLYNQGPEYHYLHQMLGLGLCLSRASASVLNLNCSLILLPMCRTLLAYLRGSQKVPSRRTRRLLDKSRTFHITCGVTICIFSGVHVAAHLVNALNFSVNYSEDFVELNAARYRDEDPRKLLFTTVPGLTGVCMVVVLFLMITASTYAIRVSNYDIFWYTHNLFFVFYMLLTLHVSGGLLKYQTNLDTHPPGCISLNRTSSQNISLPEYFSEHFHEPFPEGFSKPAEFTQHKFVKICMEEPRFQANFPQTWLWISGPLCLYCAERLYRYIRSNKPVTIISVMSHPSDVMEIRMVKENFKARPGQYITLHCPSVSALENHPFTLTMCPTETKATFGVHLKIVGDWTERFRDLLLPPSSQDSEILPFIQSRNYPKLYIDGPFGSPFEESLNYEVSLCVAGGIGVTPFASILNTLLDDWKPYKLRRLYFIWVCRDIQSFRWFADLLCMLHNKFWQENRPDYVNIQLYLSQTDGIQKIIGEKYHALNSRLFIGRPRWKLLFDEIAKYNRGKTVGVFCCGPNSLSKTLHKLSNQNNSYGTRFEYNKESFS

[20] = molecular target: NADPH oxidase 5 (Homo sapiens) (UniProt Q96PH1); experiment: compounds shifting NOX5 Amplex Red fluorescence – cell-based, HEK293-NOX5, NOX inhibitor project, primary screen (AID 1161); conditions: HEK293-NOX5, ionomycin, 45 min, higher = more signal
Chain of NADPH oxidase 5 (Homo sapiens) (Q96PH1 whole entry, looked up): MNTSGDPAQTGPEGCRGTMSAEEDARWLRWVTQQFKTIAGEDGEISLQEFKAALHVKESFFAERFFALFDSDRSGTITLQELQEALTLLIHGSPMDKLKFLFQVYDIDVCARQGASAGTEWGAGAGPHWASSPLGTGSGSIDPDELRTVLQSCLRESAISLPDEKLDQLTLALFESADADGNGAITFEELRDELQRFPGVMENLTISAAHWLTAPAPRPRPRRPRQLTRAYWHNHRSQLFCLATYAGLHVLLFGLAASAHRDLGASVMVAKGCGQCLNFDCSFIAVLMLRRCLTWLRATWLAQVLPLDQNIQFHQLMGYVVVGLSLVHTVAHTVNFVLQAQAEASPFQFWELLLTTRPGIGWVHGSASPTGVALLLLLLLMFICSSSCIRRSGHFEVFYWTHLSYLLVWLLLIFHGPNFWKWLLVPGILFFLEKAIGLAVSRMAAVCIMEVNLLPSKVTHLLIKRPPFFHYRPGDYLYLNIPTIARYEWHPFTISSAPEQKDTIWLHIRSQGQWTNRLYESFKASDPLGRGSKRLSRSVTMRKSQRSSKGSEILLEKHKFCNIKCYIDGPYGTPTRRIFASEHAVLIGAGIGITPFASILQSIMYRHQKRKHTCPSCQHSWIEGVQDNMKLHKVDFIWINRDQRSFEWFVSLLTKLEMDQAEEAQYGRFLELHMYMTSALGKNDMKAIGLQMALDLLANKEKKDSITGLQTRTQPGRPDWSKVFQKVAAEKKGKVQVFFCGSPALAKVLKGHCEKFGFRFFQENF

## CCOc1cc(C(O)C2C=CC3C(=O)N(c4ccccc4)C(=O)C3N2Nc2ccccc2F)ccc1O (stereo not given)
[1]
  composite z-score: 0.482
[2]
  z-score: 0.777 (inactive)
[3]
  z-score: -0.545 (inactive)
[4]
  z-score: 0.815 (inactive)
[5]
  z-score: 0.63 (inactive)
[6]
  composite z-score: 0.376
[7]
  composite z-score: 0.75
Torsin-1A (Homo sapiens) [8]
  composite z-score: -0.166
Torsin-1A (Homo sapiens) [9]
  composite z-score: 0.407
[10]
  composite z-score: -0.663
[11]
  z-score: -0.469 (inactive)
[12]
  composite z-score: 0.875
[13]
  z-score: 6.56 (inactive)
[14]
  z-score: 1.27 (inactive)
[15]
  z-score: -0.0788 (inactive)
[16]
  z-score: 0.926 (inactive)
[17]
  z-score: -0.824
[18]
  z-score: -2.32 (inactive)
[19]
  z-score: -4.37 (inactive)
[20]
  z-score: -4.13

## N#Cc1ccc(NN2C(C(O)C3CC=CCC3)C=CC3C(=O)N(c4ccccc4)C(=O)C32)cc1 (stereo not given)
[1]
  composite z-score: 0.223
[2]
  z-score: 0.595 (inactive)
[3]
  z-score: -1.34 (inactive)
[4]
  z-score: 0.629 (inactive)
[5]
  z-score: 0.516 (inactive)
[6]
  composite z-score: 0.126
[7]
  composite z-score: -0.0131
Torsin-1A (Homo sapiens) [8]
  composite z-score: -0.694
Torsin-1A (Homo sapiens) [9]
  composite z-score: 0.202
[10]
  composite z-score: 2.08
[11]
  z-score: -0.411 (inactive)
[12]
  composite z-score: 0.364
[13]
  z-score: 16.9 (active)
[14]
  z-score: 3.34 (inactive)
[15]
  z-score: 0.889 (inactive)
[16]
  z-score: 1.14 (inactive)
[17]
  z-score: -0.723
[18]
  z-score: -1.21 (inactive)
[19]
  z-score: -2.27 (inactive)
[20]
  z-score: -2.39

## C=CCC(OC(C)=O)[C@@H]1[C@@H](N(Cc2cccc3ccccc23)C(=O)Cc2ccc(OC)cc2)c2cc(OCCCO)ccc2N1C(=O)Cc1ccc2ccccc2c1 (stereo not given in full)
[1]
  composite z-score: -0.0841
[2]
  z-score: -1.91 (inactive)
[3]
  z-score: 0.255 (inactive)
[4]
  z-score: -0.854 (inactive)
[5]
  z-score: 1.38 (inactive)
[6]
  composite z-score: 0.175
[7]
  composite z-score: -0.181
Torsin-1A (Homo sapiens) [8]
  composite z-score: -0.254
Torsin-1A (Homo sapiens) [9]
  composite z-score: -0.41
[10]
  composite z-score: 0.0227
[11]
  z-score: -0.504 (inactive)
[12]
  composite z-score: 0.285
[13]
  z-score: 2.18 (inactive)
[14]
  z-score: 0.0026 (inactive)
[15]
  z-score: 1.42 (inactive)
[16]
  z-score: -0.0843 (inactive)
[17]
  z-score: 0.909
[18]
  z-score: -2.23 (inactive)
[19]
  z-score: -0.887 (inactive)
[20]
  z-score: -1.91

## CCCNC(=O)[C@@]1(c2ccc([N+](=O)[O-])cc2)CC(=O)N(C(C)C)[C@@H]1c1ccc(CO)cc1
[1]
  composite z-score: -0.47
[2]
  z-score: -1.22 (inactive)
[3]
  z-score: 0.313 (inactive)
[4]
  z-score: 0.558 (inactive)
[5]
  z-score: 0.282 (inactive)
[6]
  composite z-score: -1.07
[7]
  composite z-score: -0.153
Torsin-1A (Homo sapiens) [8]
  composite z-score: -2.12
Torsin-1A (Homo sapiens) [9]
  composite z-score: -0.42
[10]
  composite z-score: -0.738
[11]
  z-score: -0.169 (inactive)
[12]
  composite z-score: -0.207
[13]
  z-score: 1.4 (inactive)
[14]
  z-score: -0.366 (inactive)
[15]
  z-score: 1.18 (inactive)
[16]
  z-score: 0.205 (inactive)
[17]
  z-score: 0.0662
[18]
  z-score: -0.144 (inactive)
[19]
  z-score: 0.069 (inactive)
[20]
  z-score: -1.85

## CC(C)C[C@H]1NC(=O)C([C@@H](C)OCc2ccccc2)NC(=O)[C@@]23C(=O)N[C@@H](Cc4ccccc4)C2[C@H](C)[C@@]2(C)O[C@H]2C3/C=C/C/C=C\CNC1=O (stereo not given in full)
[1]
  composite z-score: 0.0872
[2]
  z-score: -1.63 (inactive)
[3]
  z-score: 0.727 (inactive)
[4]
  z-score: 0.839 (inactive)
[5]
  z-score: -0.566 (inactive)
[6]
  composite z-score: 0.0874
[7]
  composite z-score: 0.242
Torsin-1A (Homo sapiens) [8]
  composite z-score: -0.125
Torsin-1A (Homo sapiens) [9]
  composite z-score: 0.519
[10]
  composite z-score: 1.62
[11]
  z-score: -0.629 (inactive)
[12]
  composite z-score: 0.0361
[13]
  z-score: 1.44 (inactive)
[14]
  z-score: -0.387 (inactive)
[15]
  z-score: -0.0195 (inactive)
[16]
  z-score: 0.0591 (inactive)
[17]
  z-score: 0.298
[18]
  z-score: 0.569 (inactive)
[19]
  z-score: 0.742 (inactive)
[20]
  z-score: -2.51

## CC(C)NC(=O)[C@@]1(C)c2ccccc2C(=O)N(Cc2ccccc2)[C@H]1c1ccc(CO)cc1
[1]
  composite z-score: -0.442
[2]
  z-score: -2.24 (inactive)
[3]
  z-score: 0.0156 (inactive)
[4]
  z-score: -0.592 (inactive)
[5]
  z-score: -1.08 (inactive)
[6]
  composite z-score: -1.23
[7]
  composite z-score: -0.312
Torsin-1A (Homo sapiens) [8]
  composite z-score: 0.654
Torsin-1A (Homo sapiens) [9]
  composite z-score: 1.39
[10]
  composite z-score: 0.504
[11]
  z-score: 1.31 (inactive)
[12]
  composite z-score: -0.0796
[13]
  z-score: 4.68 (inactive)
[14]
  z-score: -0.883 (inactive)
[15]
  z-score: -0.171 (inactive)
[16]
  z-score: -0.851 (inactive)
[17]
  z-score: 1.64
[18]
  z-score: -1.34 (inactive)
[19]
  z-score: 0.485 (inactive)
[20]
  z-score: 0.872

## Cc1ccccc1C(O)C1C=CC2C(=O)N(c3ccccc3)C(=O)C2N1Nc1ccccc1 (stereo not given)
[1]
  composite z-score: 0.719
[2]
  z-score: -0.383 (inactive)
[3]
  z-score: -1.18 (inactive)
[4]
  z-score: 0.0501 (inactive)
[5]
  z-score: 0.0163 (inactive)
[6]
  composite z-score: 1.65
[7]
  composite z-score: 0.182
Torsin-1A (Homo sapiens) [8]
  composite z-score: -0.241
Torsin-1A (Homo sapiens) [9]
  composite z-score: 0.191
[10]
  composite z-score: 0.442
[11]
  z-score: -0.29 (inactive)
[12]
  composite z-score: 0.271
[13]
  z-score: 20.1 (active)
[14]
  z-score: 3.73 (inactive)
[15]
  z-score: 0.214 (inactive)
[16]
  z-score: 1.59 (inactive)
[17]
  z-score: -0.495
[18]
  z-score: -1.85 (inactive)
[19]
  z-score: -2.96 (inactive)
[20]
  z-score: -2.44

## CC=CC(O)C1C=CC2C(=O)NC(=O)C2N1Nc1ccc(Cl)cc1Cl (stereo not given)
[1]
  composite z-score: -0.242
[2]
  z-score: 0.323 (inactive)
[3]
  z-score: 0.101 (inactive)
[4]
  z-score: -0.133 (inactive)
[5]
  z-score: 0.467 (inactive)
[6]
  composite z-score: 0.0171
[7]
  composite z-score: -0.176
Torsin-1A (Homo sapiens) [8]
  composite z-score: 0.34
Torsin-1A (Homo sapiens) [9]
  composite z-score: 0.0964
[10]
  composite z-score: 0.443
[11]
  z-score: -1.56 (inactive)
[12]
  composite z-score: 0.169
[13]
  z-score: 0.76 (inactive)
[14]
  z-score: 0.786 (inactive)
[15]
  z-score: 0.0682 (inactive)
[16]
  z-score: 1.29 (inactive)
[17]
  z-score: -0.637
[18]
  z-score: -1.35 (inactive)
[19]
  z-score: -4.61 (inactive)
[20]
  z-score: -3.02

## COC(=O)[C@@]1(Cc2ccccc2)[C@H]2c3cc(C(=O)N(C)C)n(Cc4ccc(S(C)(=O)=O)cc4)c3C[C@H]2CN1C(=O)c1ccccc1
[1]
  composite z-score: 0.493
[2]
  z-score: -1.6 (inactive)
[3]
  z-score: -0.361 (inactive)
[4]
  z-score: 0.39 (inactive)
[5]
  z-score: 1.02 (inactive)
[6]
  composite z-score: 2.48
[7]
  composite z-score: 0.496
Torsin-1A (Homo sapiens) [8]
  composite z-score: -0.178
Torsin-1A (Homo sapiens) [9]
  composite z-score: 1.13
[10]
  composite z-score: -0.68
[11]
  z-score: -1.77 (inactive)
[12]
  composite z-score: 0.71
[13]
  z-score: 1.5 (inactive)
[14]
  z-score: 0.542 (inactive)
[15]
  z-score: 1.95 (inactive)
[16]
  z-score: 0.814 (inactive)
[17]
  z-score: 0.393
[18]
  z-score: 1.12 (inactive)
[19]
  z-score: -2.78 (inactive)
[20]
  z-score: -2.6
